# According to publication PMC7862700, “An all-to-all approach to the identification of sequence-specific readers for epigenetic DNA modifications on cytosine”:
# Key:
# Experiment in all cases: DAPPL (digital affinity profiling via proximity ligation, sequencing); 10 mM Tris-HCl pH 7.5, 50 mM NaCl, 1 mM DTT, 4% glycerol, room temperature, 30 min; GST-TFs on glutathione beads, 16-mer random dsDNA library, 0.1% formaldehyde crosslink after washing; high values mean tight binding
# Conditions in all cases: protein: recombinant; tags: N-terminal GST; dsDNA, one strand shown
# GABPA = biological target: T1, GABPA (Homo sapiens, UniProt Q06546 1-454)
# T1 sequence: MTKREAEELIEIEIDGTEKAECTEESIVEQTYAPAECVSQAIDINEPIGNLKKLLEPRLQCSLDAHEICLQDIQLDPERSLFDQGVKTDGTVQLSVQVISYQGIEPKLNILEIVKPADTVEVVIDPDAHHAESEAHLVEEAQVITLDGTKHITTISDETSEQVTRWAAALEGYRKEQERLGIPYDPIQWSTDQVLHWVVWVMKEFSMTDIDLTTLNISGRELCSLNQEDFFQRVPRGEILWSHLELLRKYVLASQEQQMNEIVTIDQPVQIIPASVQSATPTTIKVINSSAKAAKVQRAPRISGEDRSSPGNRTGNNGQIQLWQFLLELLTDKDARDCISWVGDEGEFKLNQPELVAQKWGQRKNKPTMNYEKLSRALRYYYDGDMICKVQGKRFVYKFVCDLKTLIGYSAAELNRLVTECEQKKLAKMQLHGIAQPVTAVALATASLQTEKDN
# In short: (§1)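 GST fusions of human transcription factors were expressed in yeast and captured with glutathione beads. Once given DNA barcodes and pooled alongside a tag-only sample, they were incubated for 30 min at room temperature with 200 nmole of a random double-stranded 16-mer DNA library in Tris/NaCl/DTT/glycerol buffer, then washed, crosslinked (0.1% formaldehyde), proximity-ligated, PCR-amplified and sequenced on an Illumina NextSeq500. The binding signal of each hexamer is its read frequency for a factor divided by its frequency for the tag-only sample.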
# ERG = biological target: T2, ERG (Homo sapiens, UniProt P11308 1-479)
# T2 sequence: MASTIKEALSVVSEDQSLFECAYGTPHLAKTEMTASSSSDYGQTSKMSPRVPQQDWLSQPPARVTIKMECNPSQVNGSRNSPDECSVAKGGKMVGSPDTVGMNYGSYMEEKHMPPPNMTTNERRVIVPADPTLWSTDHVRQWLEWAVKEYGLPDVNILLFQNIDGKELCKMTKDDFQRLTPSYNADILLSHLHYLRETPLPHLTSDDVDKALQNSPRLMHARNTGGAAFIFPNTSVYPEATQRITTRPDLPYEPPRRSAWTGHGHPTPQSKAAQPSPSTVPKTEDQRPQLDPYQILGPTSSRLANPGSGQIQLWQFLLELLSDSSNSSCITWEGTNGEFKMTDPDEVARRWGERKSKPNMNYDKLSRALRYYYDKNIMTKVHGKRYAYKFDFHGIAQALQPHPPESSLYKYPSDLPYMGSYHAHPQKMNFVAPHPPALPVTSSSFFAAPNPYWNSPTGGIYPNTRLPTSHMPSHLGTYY
# In short: as §1
# ELF1 = ELF1 (Homo sapiens, UniProt P32519 1-619)
# ELF1, sequence (P32519 whole entry): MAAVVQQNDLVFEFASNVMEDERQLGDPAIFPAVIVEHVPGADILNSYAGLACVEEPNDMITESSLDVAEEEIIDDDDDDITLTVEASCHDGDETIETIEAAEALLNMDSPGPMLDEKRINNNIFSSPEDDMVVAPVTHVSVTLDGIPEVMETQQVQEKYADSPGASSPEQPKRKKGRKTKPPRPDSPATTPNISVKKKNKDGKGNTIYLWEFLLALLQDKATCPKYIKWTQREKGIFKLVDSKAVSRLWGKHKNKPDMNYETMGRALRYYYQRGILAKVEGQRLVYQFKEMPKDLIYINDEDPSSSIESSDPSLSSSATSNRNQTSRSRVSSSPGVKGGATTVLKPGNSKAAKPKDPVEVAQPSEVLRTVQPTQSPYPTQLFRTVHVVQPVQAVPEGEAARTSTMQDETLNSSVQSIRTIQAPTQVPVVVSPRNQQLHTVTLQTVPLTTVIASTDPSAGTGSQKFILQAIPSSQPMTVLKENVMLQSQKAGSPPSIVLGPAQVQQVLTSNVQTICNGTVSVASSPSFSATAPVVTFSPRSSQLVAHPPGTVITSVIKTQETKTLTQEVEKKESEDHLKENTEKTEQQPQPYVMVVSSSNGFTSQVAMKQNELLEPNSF
# In short: as §1
# EHF = biological target: T3, EHF (Homo sapiens, UniProt Q9NZC4 1-300)
# T3 sequence: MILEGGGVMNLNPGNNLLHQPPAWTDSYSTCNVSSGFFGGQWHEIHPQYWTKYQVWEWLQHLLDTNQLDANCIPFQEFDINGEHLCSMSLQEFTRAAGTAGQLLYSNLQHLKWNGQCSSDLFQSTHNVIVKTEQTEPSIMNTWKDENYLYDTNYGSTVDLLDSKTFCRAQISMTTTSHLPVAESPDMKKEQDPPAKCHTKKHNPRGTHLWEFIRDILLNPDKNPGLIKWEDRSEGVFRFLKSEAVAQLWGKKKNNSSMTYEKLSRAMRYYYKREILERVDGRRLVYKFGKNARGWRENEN
# In short: as §1
# SPIB = SPIB (Homo sapiens, UniProt Q01892 1-262)
# SPIB, sequence (Q01892 whole entry): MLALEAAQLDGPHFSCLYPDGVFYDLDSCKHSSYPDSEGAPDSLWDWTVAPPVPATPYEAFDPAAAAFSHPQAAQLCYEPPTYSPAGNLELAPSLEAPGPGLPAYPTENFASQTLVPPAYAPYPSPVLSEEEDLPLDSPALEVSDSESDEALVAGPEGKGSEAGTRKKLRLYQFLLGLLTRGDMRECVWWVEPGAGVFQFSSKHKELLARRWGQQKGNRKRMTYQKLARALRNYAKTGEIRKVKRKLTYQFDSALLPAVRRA
# In short: as §1
# ELK3 = biological target: T4, ELK3 (Homo sapiens, UniProt P41970 1-407)
# T4 sequence: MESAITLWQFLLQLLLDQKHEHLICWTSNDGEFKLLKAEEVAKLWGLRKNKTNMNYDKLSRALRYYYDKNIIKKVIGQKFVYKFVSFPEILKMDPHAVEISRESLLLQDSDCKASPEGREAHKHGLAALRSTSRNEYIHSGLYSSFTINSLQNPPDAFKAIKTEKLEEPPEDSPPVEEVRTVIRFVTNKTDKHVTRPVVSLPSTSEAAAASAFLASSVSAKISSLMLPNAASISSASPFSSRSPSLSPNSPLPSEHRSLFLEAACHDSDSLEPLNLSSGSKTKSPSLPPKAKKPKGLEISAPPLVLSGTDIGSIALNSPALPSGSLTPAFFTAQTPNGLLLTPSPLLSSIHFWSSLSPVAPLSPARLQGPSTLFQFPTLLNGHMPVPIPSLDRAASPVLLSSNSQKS
# In short: as §1
# SPIC = biological target: T5, SPIC (Homo sapiens, UniProt Q8N5J4 1-248)
# T5 sequence: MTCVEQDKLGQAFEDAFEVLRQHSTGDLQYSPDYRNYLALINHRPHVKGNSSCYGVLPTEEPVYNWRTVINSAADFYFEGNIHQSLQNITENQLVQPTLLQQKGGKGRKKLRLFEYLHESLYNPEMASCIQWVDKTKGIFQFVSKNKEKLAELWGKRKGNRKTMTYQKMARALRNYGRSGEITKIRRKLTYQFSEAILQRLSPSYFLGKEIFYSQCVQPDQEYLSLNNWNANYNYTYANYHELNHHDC
# In short: as §1
# ELF4 = ELF4 (Homo sapiens, UniProt Q99607 1-663)
# ELF4, sequence (Q99607 whole entry): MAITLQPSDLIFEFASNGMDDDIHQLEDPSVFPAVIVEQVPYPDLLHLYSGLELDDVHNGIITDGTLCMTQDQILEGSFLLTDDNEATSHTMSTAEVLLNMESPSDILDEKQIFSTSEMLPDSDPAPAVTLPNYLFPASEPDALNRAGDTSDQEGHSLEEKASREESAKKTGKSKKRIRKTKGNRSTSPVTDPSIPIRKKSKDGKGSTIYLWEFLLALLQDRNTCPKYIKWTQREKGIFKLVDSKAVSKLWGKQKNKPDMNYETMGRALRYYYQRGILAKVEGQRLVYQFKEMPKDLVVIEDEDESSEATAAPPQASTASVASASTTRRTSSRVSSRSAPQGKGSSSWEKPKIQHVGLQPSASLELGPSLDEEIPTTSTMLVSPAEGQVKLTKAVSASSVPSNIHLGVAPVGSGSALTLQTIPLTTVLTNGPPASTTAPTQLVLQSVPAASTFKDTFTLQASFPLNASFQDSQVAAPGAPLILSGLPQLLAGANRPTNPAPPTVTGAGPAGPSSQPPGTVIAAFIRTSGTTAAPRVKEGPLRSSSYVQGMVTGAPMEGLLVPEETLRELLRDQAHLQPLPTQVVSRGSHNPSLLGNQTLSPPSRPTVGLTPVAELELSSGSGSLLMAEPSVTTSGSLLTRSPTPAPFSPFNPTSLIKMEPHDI
# In short: as §1
# ELK4 = biological target: T6, ELK4 (Homo sapiens, UniProt P28324-2 1-405)
# T6 sequence: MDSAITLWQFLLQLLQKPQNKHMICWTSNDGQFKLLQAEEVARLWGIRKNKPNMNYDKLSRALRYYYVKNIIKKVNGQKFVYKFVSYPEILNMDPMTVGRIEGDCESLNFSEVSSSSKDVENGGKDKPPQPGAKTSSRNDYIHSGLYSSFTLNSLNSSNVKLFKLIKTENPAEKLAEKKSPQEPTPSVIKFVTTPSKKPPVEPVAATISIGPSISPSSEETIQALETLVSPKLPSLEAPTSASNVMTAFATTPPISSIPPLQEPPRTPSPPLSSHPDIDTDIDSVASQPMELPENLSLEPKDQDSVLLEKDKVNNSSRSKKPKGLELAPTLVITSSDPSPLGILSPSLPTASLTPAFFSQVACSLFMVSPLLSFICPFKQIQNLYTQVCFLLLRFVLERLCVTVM
# In short: as §1
# ELF3 = biological target: T7, ELF3 (Homo sapiens, UniProt P78545 1-371)
# T7 sequence: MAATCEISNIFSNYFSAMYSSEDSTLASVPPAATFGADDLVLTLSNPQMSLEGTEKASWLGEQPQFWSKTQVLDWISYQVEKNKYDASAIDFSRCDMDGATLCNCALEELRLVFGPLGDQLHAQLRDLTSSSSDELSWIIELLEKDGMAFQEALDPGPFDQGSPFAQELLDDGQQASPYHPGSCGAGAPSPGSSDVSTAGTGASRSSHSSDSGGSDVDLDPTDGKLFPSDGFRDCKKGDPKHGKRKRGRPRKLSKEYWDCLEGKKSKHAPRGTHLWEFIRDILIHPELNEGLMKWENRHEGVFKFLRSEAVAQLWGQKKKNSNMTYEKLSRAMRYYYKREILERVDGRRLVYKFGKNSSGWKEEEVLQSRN
# In short: as §1
# ETV1 = ETV1 (Homo sapiens, UniProt P50549 1-477)
# ETV1, sequence (P50549 whole entry): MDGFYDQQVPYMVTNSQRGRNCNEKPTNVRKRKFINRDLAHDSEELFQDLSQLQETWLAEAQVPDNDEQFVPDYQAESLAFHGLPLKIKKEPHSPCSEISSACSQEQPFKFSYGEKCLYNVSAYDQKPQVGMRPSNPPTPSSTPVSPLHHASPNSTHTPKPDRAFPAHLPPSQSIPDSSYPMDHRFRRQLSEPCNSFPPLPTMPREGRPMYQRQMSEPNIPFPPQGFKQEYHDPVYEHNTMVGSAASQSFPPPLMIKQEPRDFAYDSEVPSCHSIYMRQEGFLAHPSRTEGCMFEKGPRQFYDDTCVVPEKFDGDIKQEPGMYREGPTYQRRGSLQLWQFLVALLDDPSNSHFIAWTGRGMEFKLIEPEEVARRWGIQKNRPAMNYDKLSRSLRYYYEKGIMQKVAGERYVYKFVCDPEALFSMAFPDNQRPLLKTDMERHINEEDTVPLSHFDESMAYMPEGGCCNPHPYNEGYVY
# In short: as §1
# ERF = biological target: T8, ERF (Homo sapiens, UniProt P50548 1-548)
# T8 sequence: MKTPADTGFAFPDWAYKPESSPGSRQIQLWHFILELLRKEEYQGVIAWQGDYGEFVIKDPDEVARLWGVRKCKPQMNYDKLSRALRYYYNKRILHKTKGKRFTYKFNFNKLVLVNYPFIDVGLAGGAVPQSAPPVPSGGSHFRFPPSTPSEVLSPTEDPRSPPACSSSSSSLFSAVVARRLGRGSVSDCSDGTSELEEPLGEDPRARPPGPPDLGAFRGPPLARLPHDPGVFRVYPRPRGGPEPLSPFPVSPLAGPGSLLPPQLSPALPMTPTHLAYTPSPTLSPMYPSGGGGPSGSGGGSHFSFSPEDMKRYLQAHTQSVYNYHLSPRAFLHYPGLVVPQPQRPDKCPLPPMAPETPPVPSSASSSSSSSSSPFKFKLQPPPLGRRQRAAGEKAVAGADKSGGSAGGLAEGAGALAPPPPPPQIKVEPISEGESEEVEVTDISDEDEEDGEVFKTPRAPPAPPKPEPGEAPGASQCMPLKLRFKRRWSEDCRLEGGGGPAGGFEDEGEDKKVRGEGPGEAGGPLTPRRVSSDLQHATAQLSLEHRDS
# In short: as §1
# ETV3L = biological target: T9, ETV3L (Homo sapiens, UniProt Q6ZN32 1-361)
# T9 sequence: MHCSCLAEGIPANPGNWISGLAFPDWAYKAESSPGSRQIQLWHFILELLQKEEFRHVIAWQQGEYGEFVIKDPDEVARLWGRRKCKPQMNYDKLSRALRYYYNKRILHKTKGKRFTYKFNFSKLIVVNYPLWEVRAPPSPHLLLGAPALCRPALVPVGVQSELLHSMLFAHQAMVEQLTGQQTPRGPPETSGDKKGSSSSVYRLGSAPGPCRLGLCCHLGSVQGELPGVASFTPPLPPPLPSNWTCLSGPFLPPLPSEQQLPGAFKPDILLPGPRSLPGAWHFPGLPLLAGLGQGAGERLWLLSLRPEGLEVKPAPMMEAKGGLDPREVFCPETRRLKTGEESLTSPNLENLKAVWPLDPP
# In short: as §1
# ETS2 = biological target: T10, ETS2 (Homo sapiens, UniProt P15036 1-469)
# T10 sequence: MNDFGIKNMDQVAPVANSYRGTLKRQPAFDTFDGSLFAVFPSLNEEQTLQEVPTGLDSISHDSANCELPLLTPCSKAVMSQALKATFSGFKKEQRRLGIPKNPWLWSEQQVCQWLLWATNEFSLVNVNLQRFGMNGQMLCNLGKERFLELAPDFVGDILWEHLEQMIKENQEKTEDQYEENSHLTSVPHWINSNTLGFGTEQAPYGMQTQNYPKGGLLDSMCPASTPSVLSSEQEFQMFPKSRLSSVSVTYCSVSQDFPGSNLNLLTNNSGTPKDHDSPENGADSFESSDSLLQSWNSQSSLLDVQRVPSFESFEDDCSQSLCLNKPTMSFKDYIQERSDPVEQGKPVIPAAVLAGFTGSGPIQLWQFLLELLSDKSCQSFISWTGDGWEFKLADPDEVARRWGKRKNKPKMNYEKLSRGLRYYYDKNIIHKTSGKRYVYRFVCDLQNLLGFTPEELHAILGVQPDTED
# In short: as §1
# SPDEF = biological target: T11, SPDEF (Homo sapiens, UniProt O95238 1-335)
# T11 sequence: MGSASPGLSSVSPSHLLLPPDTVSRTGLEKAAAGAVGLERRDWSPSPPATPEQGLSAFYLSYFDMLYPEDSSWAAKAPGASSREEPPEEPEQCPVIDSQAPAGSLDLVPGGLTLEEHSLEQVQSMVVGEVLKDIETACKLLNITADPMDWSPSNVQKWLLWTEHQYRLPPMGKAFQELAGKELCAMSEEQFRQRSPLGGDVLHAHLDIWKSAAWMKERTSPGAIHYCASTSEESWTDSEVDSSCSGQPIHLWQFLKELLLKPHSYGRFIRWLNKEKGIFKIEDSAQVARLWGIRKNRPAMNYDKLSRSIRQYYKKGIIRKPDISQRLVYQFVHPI
# In short: as §1
# ETV7 = biological target: T12, ETV7 (Homo sapiens, UniProt Q9Y603 1-341)
# T12 sequence: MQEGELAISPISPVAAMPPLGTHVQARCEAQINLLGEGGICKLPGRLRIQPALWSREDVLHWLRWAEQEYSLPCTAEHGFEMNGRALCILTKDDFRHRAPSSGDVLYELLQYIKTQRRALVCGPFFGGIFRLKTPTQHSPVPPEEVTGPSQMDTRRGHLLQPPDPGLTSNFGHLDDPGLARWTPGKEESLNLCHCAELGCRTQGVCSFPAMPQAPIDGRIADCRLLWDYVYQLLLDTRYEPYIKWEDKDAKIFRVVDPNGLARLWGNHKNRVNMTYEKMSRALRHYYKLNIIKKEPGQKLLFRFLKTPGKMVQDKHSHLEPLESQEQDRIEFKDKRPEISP
# In short: as §1
# ETV3 = biological target: T13, ETV3 (Homo sapiens, UniProt P41162-2 1-143)
# T13 sequence: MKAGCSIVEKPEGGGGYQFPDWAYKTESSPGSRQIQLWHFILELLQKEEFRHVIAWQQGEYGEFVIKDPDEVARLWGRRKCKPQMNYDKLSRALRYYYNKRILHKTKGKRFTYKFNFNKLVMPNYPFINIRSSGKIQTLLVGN
# In short: as §1
# ETV6 = ETV6 (Homo sapiens, UniProt P41212 1-452)
# ETV6, sequence (P41212 whole entry): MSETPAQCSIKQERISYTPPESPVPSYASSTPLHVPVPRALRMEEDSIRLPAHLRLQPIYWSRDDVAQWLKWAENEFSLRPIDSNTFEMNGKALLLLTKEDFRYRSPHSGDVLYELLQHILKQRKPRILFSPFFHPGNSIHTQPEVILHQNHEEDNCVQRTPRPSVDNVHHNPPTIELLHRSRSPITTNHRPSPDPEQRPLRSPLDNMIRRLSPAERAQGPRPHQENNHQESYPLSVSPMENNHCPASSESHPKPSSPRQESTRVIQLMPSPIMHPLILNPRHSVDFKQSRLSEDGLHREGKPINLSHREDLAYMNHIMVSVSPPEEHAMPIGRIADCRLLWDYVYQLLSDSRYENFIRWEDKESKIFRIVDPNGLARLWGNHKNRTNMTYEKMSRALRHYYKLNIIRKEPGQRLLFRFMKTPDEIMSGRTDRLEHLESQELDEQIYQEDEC
# In short: as §1
sequence,measurement,setting,value
TTGCCA,binding signal,GABPA,"1.13 fold enrichment (6-mer frequency, TF over GST control)"
same,binding signal,ERG,"1.08 fold enrichment (6-mer frequency, TF over GST control)"
same,binding signal,ELF1,"1.03 fold enrichment (6-mer frequency, TF over GST control)"
same,binding signal,EHF,"1.12 fold enrichment (6-mer frequency, TF over GST control)"
same,binding signal,SPIB,"1.02 fold enrichment (6-mer frequency, TF over GST control)"
same,binding signal,ELK3,"1.05 fold enrichment (6-mer frequency, TF over GST control)"
same,binding signal,SPIC,"1.16 fold enrichment (6-mer frequency, TF over GST control)"
same,binding signal,ELF4,"1.07 fold enrichment (6-mer frequency, TF over GST control)"
same,binding signal,ELK4,"1.15 fold enrichment (6-mer frequency, TF over GST control)"
same,binding signal,ELF3,"1.17 fold enrichment (6-mer frequency, TF over GST control)"
same,binding signal,ETV1,"1.06 fold enrichment (6-mer frequency, TF over GST control)"
same,binding signal,ERF,"1.23 fold enrichment (6-mer frequency, TF over GST control)"
same,binding signal,ETV3L,"1 fold enrichment (6-mer frequency, TF over GST control)"
same,binding signal,ETS2,"1.05 fold enrichment (6-mer frequency, TF over GST control)"
same,binding signal,SPDEF,"1.14 fold enrichment (6-mer frequency, TF over GST control)"
same,binding signal,ETV7,"1.03 fold enrichment (6-mer frequency, TF over GST control)"
same,binding signal,ETV3,"1.12 fold enrichment (6-mer frequency, TF over GST control)"
same,binding signal,ETV6,"1.06 fold enrichment (6-mer frequency, TF over GST control)"
